Assay results: PubChem BioAssay AID372 (MTDP, 2006)
Among all 100,000 compounds or so, about 770 (0.77%) were called active. Shown is part of a subset that was picked to be rich in actives. Values without a mark were called inactive. Cut-off read from the data, not from the text of the source: active = inhibition above about 50%; inactive = the rest.

What follows are molecules tested against Gag-Pol polyprotein (Human immunodeficiency virus type 1 group M subtype B (isolate HXB2)) (UniProt P04585) (assay: RNase H inhibition, HIV 1 Gag Pol polyprotein, FRET biochemical assay, screening (AID 372)). Details: HIV-1 RT RNase H, FRET RNA/DNA substrate fluorescence; at 10 µM; active compounds read high.

Row | Compound | inhibition
1 | O=C(CCCN1C(=O)/C(=C/c2ccccc2Cl)SC1=S)Nc1cccc(F)c1 | 14%
2 | Oc1ccc(-c2cc(-c3ccc(O)cc3)nc(-c3ccccc3)n2)cc1 | 31%
3 | COc1ccc(-n2nc3cc(C)c(NC(=O)c4ccc(-c5cccc([N+](=O)[O-])c5)o4)cc3n2)cc1 | 42%
4 | NC(N)=NS(=O)(=O)c1ccc(NC(=S)NC(=O)/C=C/c2ccc(Br)cc2)cc1 | 19%
5 | CCOc1cc(/C=C2\SC(=S)N(c3ccc(F)cc3)C2=O)ccc1O | 18%
6 | CCOC(=O)c1ccc(-c2ccc(/C=C3/C(=O)NC(=O)N(Cc4ccco4)C3=O)o2)cc1 | 34%
7 | O=C(c1ccc(Cl)cc1)c1ccc(N2CCOCC2)c([N+](=O)[O-])c1 | 16%
8 | CN1C(=O)C(=Cc2ccc(-c3ccc(Cl)c([N+](=O)[O-])c3)o2)C(=O)N(C)C1=S | 30%
9 | Cc1cc(C)nc(NS(=O)(=O)c2ccc(NS(=O)(=O)c3ccc4c(c3)C(=O)c3ccccc3-4)cc2)n1 | 15%
10 | CC(=O)Nc1ccc(NS(=O)(=O)c2ccc(C)cc2C)cc1 | 2%
11 | Nc1nonc1C(=Nc1ccccc1)NOCc1ccc(Cl)cc1Cl | 32%
12 | COc1cc(C2/C(=C(\O)c3ccc(C)cc3)C(=O)C(=O)N2CCCC(=O)O)ccc1O (stereo not drawn) | 0%
13 | O=C(Nc1ccc2oc(-c3ccccc3)nc2c1)c1ccc(-c2ccc([N+](=O)[O-])cc2)o1 | 54% (active)
14 | COc1ccc(/C=C2/SC(=O)N(CNc3ccc(Br)cc3C)C2=O)cc1 | 7%
15 | CC(=O)C1=C(c2ccccc2)S/C(=C2/C(=S)C(C)(C)N(C(C)=O)c3ccc(C)cc32)S1 | 50% (active)
16 | COc1ccc(/C=N/n2nnnc2N)cc1Br | 30%
17 | O=C(Cc1ccccc1Cl)c1ccc(O)cc1O | 7%
18 | O=C(c1cccs1)N1CCN(c2ccc([N+](=O)[O-])cc2)CC1 | 4%
19 | Cc1ccc([N+](=O)[O-])cc1/C=C1/SC(=S)N(c2cccc(C(F)(F)F)c2)C1=O | 5%
20 | Clc1ccc(-c2nnc3ccc(N4CCOCC4)nn23)cc1 | 9%
21 | CCOC(=O)C1CCCN(C(=O)c2cc(C(=O)OC)cc([N+](=O)[O-])c2)C1 (stereo not drawn) | 16%
22 | CCOc1ccccc1OCCCOc1c(C)cc(C)cc1Cl | 52% (active)
23 | O=S(=O)(Nc1cccc(C(F)(F)F)c1)c1ccc(F)cc1 | 0%
24 | CC1CC(N(c2ccccc2)S(=O)(=O)c2ccc(Cl)cc2)c2ccccc2N1 (stereo not drawn) | 60% (active)
25 | O=C(Nc1ccc(-c2nc3cc(Cl)ccc3o2)cc1)c1sc2ccccc2c1Cl | 41%
26 | Cc1ccc(-c2noc(-c3cccc(I)c3)n2)cc1 | 7%

Row | Compound | inhibition
27 | Cc1ccc(C(=O)NC(=S)Nc2ccc3oc(-c4ccc(Cl)cc4)nc3c2)cc1C | 8%
28 | CCCOc1ccc2ccccc2c1C=C1C(=O)NC(=S)NC1=O | 23%
29 | Cc1ccc(C)c(OCCOc2ccc(/C=C3\SC(=S)NC3=O)cc2)c1 | 43%
30 | COc1ccc(O)c(CN2CCCCC2)c1 | 4%
31 | Cc1ccc(-c2nc(N/N=C/c3ccccc3Cl)c3ccccc3n2)cc1 | 58% (active)
32 | COc1ccccc1CC(=O)Nc1cccc(F)c1 | 0%
33 | CC(=O)Nc1ccc2oc(-c3ccc(Cl)cc3)nc2c1 | 9%
34 | NNC(=O)COc1cccc2ccccc12 | 1%
35 | Cc1ccc([N+](=O)[O-])cc1-c1ccc(/C=C(\C#N)C(=O)NCc2ccco2)o1 | 1%
36 | CCOc1ccc(C(=O)Nc2ccc(CC)cc2)cc1[N+](=O)[O-] | 9%
37 | CCc1ccccc1N1C(=O)NC(=O)/C(=C\c2ccc(N3CCCCC3)o2)C1=O | 9%
38 | O=C1c2cccc3ccc(Cl)c(c23)C(=O)N1Oc1ccc([N+](=O)[O-])cc1[N+](=O)[O-] | 3%
39 | CCOC(=O)c1c(C)[nH]c(/C=C(/C#N)C(N)=NCc2ccccc2)c1O | 11%
40 | Cc1ccc(-c2nc3ccccc3[nH]2)cc1NC(=O)/C=C\c1ccccc1 | 15%
41 | Cc1ccc(N(CC(=O)O)S(=O)(=O)c2ccccc2)cc1Cl | 4%
42 | COc1ccc(Cl)cc1NC(=O)c1ccc(CN(c2ccccc2)S(C)(=O)=O)cc1 | 56% (active)
43 | CCOc1ccc(C(=O)NCc2cccnc2)cc1Br | 0%
44 | O=C(O)C1CCCCC1C(=O)NCc1ccccc1 (stereo not drawn) | 0%
45 | CCOC(=O)C1=C(C)N=c2s/c(=C\c3ccc(OCc4cccc5ccccc45)c(OC)c3)c(=O)n2C1c1ccc(OC)c(OC)c1 (stereo not drawn) | 55% (active)
46 | CCCCSc1nc(C)c(C(C)=O)cc1C#N | 8%
47 | COc1cccc(C(=O)Nc2ccc(-c3nc4cc(C)ccc4o3)c(O)c2)c1 | 36%
48 | O=C(O)c1ccc(-c2ccc(/C=C3/SC(=O)N(c4ccccc4)C3=O)o2)cc1 | 15%
49 | COc1ccc(OC)c(/C=C2/SC(=O)N(CNc3ccc(Br)cc3C)C2=O)c1 | 5%
50 | N#C/C(=C/Nc1cccc(Cl)c1Cl)c1nc(-c2ccc3c(c2)OCO3)cs1 | 58% (active)
51 | COC(=O)c1sccc1NS(=O)(=O)c1ccc(Cl)cc1 | 70% (active)
52 | O=C(CSc1nc2sc3c(c2c(=O)n1-c1ccc(Cl)cc1)CCCC3)c1ccccc1 | 13%

Row | Compound | inhibition
53 | CC(=O)c1cccc(NC(=O)C2CCCCC2)c1 | 0%
54 | CC1=NNC(=O)/C1=C\c1cn(-c2ccccc2)nc1-c1ccc(Br)cc1 | 14%
55 | COc1ccc(OC)c(N(CC(=O)NCC(C)C)S(C)(=O)=O)c1 | 0%
56 | O=C(Nc1nnc(CSCc2ccccc2F)s1)Nc1ccc(Cl)cc1Cl | 53% (active)
57 | COc1cc(/C=C2\SC(=S)N(NC(=O)c3ccc(Br)cc3)C2=O)ccc1O | 23%
58 | CSC1=C(C#N)C(c2ccc(Cl)cc2)C(C(C)=O)=C(C)N1 (stereo not drawn) | 2%
59 | COc1ccc(N2C(=O)NC(=O)/C(=C/c3ccc(I)o3)C2=O)cc1 | 11%
60 | Cc1cc(C)c(C(N)=O)c(Nc2ccccc2)n1 | 5%
61 | C/C(=C\c1cccc2ccccc12)[N+](=O)[O-] | 53% (active)
62 | CCCOc1ccc(C(=O)NCc2ccccc2)cc1 | 6%
63 | COc1ccc(Br)c(C=Nc2cccc3nsnc23)c1O | 64% (active)
64 | O=C(CSCc1ccccc1Cl)Nc1cccc(Br)c1 | 17%
65 | CC(=O)Oc1ccc(C(=O)Nc2ccc(C)cc2C(=O)O)cc1 | 4%
66 | O=C(O)c1ccc(C(=O)Nc2ccc(I)cc2)c(C(=O)O)c1 | 9%
67 | COc1ccc(-c2n[nH]c(=S)n2N=C/C(Br)=C/c2ccccc2)cc1 | 21%
68 | O=C(COc1ccc(Br)cc1)Nc1ncc(S(=O)(=O)c2ccc([N+](=O)[O-])cc2)s1 | 19%
69 | O=[N+]([O-])c1ccccc1C=Nc1cccc2ccccc12 | 6%
70 | O=C(/C=C/c1cccc([N+](=O)[O-])c1)Nc1ccc2nn(-c3ccccc3)nc2c1 | 43%
71 | COc1cc([N+](=O)[O-])ccc1NC(=O)c1ccc(-c2cc(Cl)ccc2Cl)o1 | 60% (active)
72 | O=Cc1cc(Cl)c(OCc2ccc(F)cc2)c(Cl)c1 | 41%
73 | CCc1ccc(OCCCN2CCOCC2)cc1 | 3%
74 | CC(C)c1ccc(/C=C/C(=O)NC(=S)Nc2ccc(S(=O)(=O)N=C(N)N)cc2)cc1 | 41%
75 | O=C(Cc1ccc(Cl)cc1)Nc1ccc2nn(-c3ccc(Cl)cc3)nc2c1 | 51% (active)
76 | Cc1cccc(C(=O)NC(=S)Nc2ccc(-c3nc4ccccc4s3)cc2)c1 | 35%
77 | CCOc1cc(CN2CCN(c3ccccn3)CC2)ccc1O | 15%
78 | CCc1c(C)sc(NC(=O)c2ccncc2)c1C(=O)OC | 73% (active)

Row | Compound | inhibition
79 | CC(Nc1cc(Cl)ccc1[N+](=O)[O-])c1ccc(Br)cc1 (stereo not drawn) | 54% (active)
80 | COC(=O)C1=C(C)N=c2s/c(=C\c3ccccc3Cl)c(=O)n2C1c1ccccc1Cl (stereo not drawn) | 20%
81 | Cc1ccc(NC(=O)c2cccc([N+](=O)[O-])c2)cc1C | 1%
82 | Cc1nc2sccn2c1-c1csc(Nc2ccc([N+](=O)[O-])cc2)n1 | 69% (active)
83 | Cc1cc(-c2ccc(C=C3C(=O)N(C)C(=O)N(C)C3=O)o2)c([N+](=O)[O-])cc1C | 6%
84 | CCOC(=O)C1=C(c2ccccc2)OC(N)=C(C#N)C1c1cccs1 (stereo not drawn) | 15%
85 | O=C(Nc1ccc2oc(-c3c(F)c(F)c(F)c(F)c3F)nc2c1)c1ccc(F)cc1 | 13%
86 | Oc1ccccc1C(=S)N1CCOCC1 | 24%
87 | CCOC(=O)C1=C(C)NC2=C(C(=O)CC(c3ccccc3)C2)C1c1cccc([N+](=O)[O-])c1 (stereo not drawn) | 15%
88 | O=C(Nc1ccc2oc(-c3ccc(F)cc3)nc2c1)c1ccc(Cl)c([N+](=O)[O-])c1 | 11%
89 | Cc1ccc(NC(=O)c2ccc3c(c2)C(=O)N(c2ccc([N+](=O)[O-])cc2)C3=O)cc1 | 17%
90 | O=C(CSc1nc2ccccc2s1)NC1CCCCC1 | 0%
91 | Cc1ccc(C(=O)NC(=S)Nc2ccc(Cl)c(-c3nc4ccc(C)cc4o3)c2)cc1 | 15%
92 | O=C1NC(=S)NC(=O)C1=Cc1ccc(OCc2ccccc2Cl)cc1 | 35%
93 | O=C1NC(=S)S/C1=C/c1cc(Br)ccc1O | 24%
94 | NC1=NC(=O)/C(=C/c2ccc(OC(=O)c3cccc4ccccc34)cc2)S1 | 20%
95 | CC(/C=C(\NC(=O)c1ccccc1)C(=O)N/N=C/c1cccc([N+](=O)[O-])c1)=C\c1ccccc1 | 6%
96 | COc1cc(/C=C2/SC(=S)NC2=O)cc(Cl)c1OS(=O)(=O)c1ccc(C)cc1 | 54% (active)
97 | Cc1c(CCNC(=O)c2ccccc2F)c2ccccc2n1Cc1ccccc1 | 28%
98 | Cn1c(=O)c2c(nc(Sc3nc4ccccc4o3)n2C)n(C)c1=O | 0%
99 | Fc1ccc(-c2nnc(-c3ccc(Br)o3)o2)cc1 | 6%
100 | O=C(c1ccc(Cl)c(Cl)c1)c1ccc(N2CCCCC2)c([N+](=O)[O-])c1 | 19%
101 | CC1CCN(C(=O)c2ccc(N(C)S(=O)(=O)c3ccccc3)cc2)CC1 | 51% (active)
102 | CCN(CC)c1ccc(/C=C2\C(=O)N(c3nc(-c4ccc(Cl)cc4)cs3)N=C2c2ccccc2)cc1 | 8%
103 | O=C(CSc1nc2ccccc2[nH]1)Nc1cc(Cl)ccc1Cl | 4%
